A short description of assay [1]: qHTS Assay for Identifying Gametocytocidal Compounds (AID 743244). Also: potency is read from the fitted curve at half-maximal effect.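 As to max response: % is scaled to controls: 0 for no effect and ±100 for the full control effect; actives lower the fluorescent signal which means gametocytes are killed.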 To be noted: P. falciparum 3D7 stage III-V gametocytes, alamarBlue, 72 h; max response: stronger effect = lower value. The method in brief:
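Using 20,000 stage III–V 3D7 gametocytes per well, compounds were incubated 72 h under 37 °C/5% CO2. Viability was then assessed by 24 h alamarBlue reduction, measured fluorometrically at 525/598 nm.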
A general note: Quantitative high-throughput screening tests each substance at several concentrations.

The nature of assay [2]: qHTS assay for measurement of the activity of small molecule inhibitors on Zika virus induced Caspase-3 activity in human iPSC derived neural progenitor cells (hNPCs) (AID 1224857). Also: % of control where 0% means no effect; nearly all actives have a fitted effect of over 65% in size. The method in brief: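 After overnight (16–20 h) culture at 350 cells/well, hNPCs get compound, then ZIKV 2 FFU/cell one hour later. Six hours on, Caspase-Glo 3/7 is added and luminescence measured.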

Assay [3] is described as follows: qHTS assay for measurement of the activity of small molecule inhibitors on Zika virus induced Caspase-3 activity in human astrocytoma cells (AID 1224859).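 Also: plate controls were ZIKV-infected untreated cells for no effect and uninfected cells for full effect.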 The method in brief: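 Inhibition of Zika-induced caspase-3/7 activity: SNB-19 cells, 1 h compound pretreatment, ZIKV 2 FFU/cell for 6 h at 37 C, Caspase-Glo luminescence read-out.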
The nature of assay [4]: qHTS assay to identify small molecule inhibitors of chordoma cells - UCH-1 (AID 1259355). Also: % is scaled to controls: 0 for no effect and ±100 for the full control effect; nearly all actives have a fitted effect of over 55% in size. In short, it runs like this:
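Cells (800/well) were seeded and left overnight at 37 C, 5% CO2, then treated with drugs at 15 concentrations plus a combination mix of auranofin, camptothecin, doxorubicin, rubitecan and topotecan. Viability after 48hr was read by CellTiter-Glo luminescence.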

Assay [5] can be described thus: qHTS assay to identify small molecule inhibitors of chordoma cells - UCH-2 (AID 1259356). Also: % is scaled to controls: 0 for no effect and ±100 for the full control effect.
Assay [6] is described as follows: qHTS profiling for inhibitors of Plasmodium falciparum (3D7) proliferation (AID 743322).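 Also: infected erythrocytes exposed to compound for 72 h before lysis; 100% = DMSO vehicle wells and 0% = 0.29 µM artemisinin.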 To be noted: P. falciparum 3D7 proliferation; at 28.7 µM (top of the series) unless noted. In short, it runs like this:
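Erythrocytes infected with P. falciparum (0.3% parasitemia, 2.5% hematocrit) incubated with compounds 72 h at 37 C, 5% CO2. Lysis with saponin/Triton buffer containing SYBR Green I, overnight at room temperature in the dark; DNA fluorescence (485/535 nm) normalised to 0.29 uM artemisinin and DMSO.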

The nature of assay [7]: qHTS profiling for inhibitors of Plasmodium falciparum (DD2) proliferation (AID 743323; call rule not given here). To be noted: lower = more inhibition; at 28.7 µM (top of the series) unless noted. In short, it runs like this:
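Parasite proliferation measured via DNA-dye fluorescence, as uninfected erythrocytes lack DNA. Cultures at 0.3% parasitemia and 2.5% hematocrit incubated 72 h with compound; signal scaled between vehicle and 0.29 uM artemisinin wells.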

A short description of assay [8]: qHTS profiling for inhibitors of Plasmodium falciparum (HB3) proliferation (AID 743324).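 Also: 100% = DMSO vehicle wells and 0% = artemisinin-treated control wells.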 To be noted: Plasmodium falciparum HB3 blood-stage proliferation; at 28.7 µM (top of the series) unless noted. In short, it runs like this: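 P. falciparum HB3 grown in erythrocytes (0.3% parasitemia, 2.5% hematocrit final) with compound for 72 h at 37 C, 5% CO2. Parasite DNA detected by SYBR Green after saponin/triton lysis overnight; normalized to 0.29 uM artemisinin and DMSO.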

Assay [9] is described as follows: Identifying Small Molecule Inhibitors of Pancreatic Cancer Stem Cells (A2780, Spheroid) (AID 1259357).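 Also: compound exposure lasted 48 h before the ATP luminescence read; 100% = DMSO treated cells and 0% = wells without cells.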 The method in brief:
(§1)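 Monolayer and spheroid cultures are compared. Spheroids form over 14 days in stem cell medium on hydrogel-coated low-attachment plates, then are exposed to compound for 48 h before CellTiter-Glo luminescence.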

The nature of assay [10]: Identifying Small Molecule Inhibitors of Pancreatic Cancer Stem Cells (SN12C, Adherent) (AID 1259358).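 Also: cell survival measured after 48 h of compound exposure.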 The method in brief: as §1
A short description of assay [11]: Identifying Small Molecule Inhibitors of Pancreatic Cancer Stem Cells (SN12C, Spheroid) (AID 1259360).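 Also: 100% = DMSO-treated cells and 0% = wells without cells.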 In short, it runs like this:
as §1

Assay [12] is described as follows: Identifying Small Molecule Inhibitors of Pancreatic Cancer Stem Cells (A278, Adherent) (AID 1259361).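 Also: viability read after 48 h compound exposure; 100% = DMSO-treated cells and 0% = cell-free media-only wells; nearly all actives have a fitted effect of over 35% in size.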 The method in brief:
as §1

Each structure is given as a SMILES string. Several values for one entry are separate records, joined by “and”; a condition that tells them apart may be missing. Identical values can stand only once. Inconclusive results are not listed. Where a structure was tested more than once in an assay, its records may differ in their call. Activity calls are given as the source filed them. Unless noted, calls follow the shape of the dose curve; as a rule, active = well fitted curve in the direction sought with a large enough effect; inconclusive = small, poorly fitted or top-dose-only effect, or another doubt; inactive = no such curve, though single readings can be large; an effect the other way counts as inactive or inconclusive.

On to `CC1CC(OC(=O)C(O)c2ccccc2)CC(C)(C)N1C` (configuration not stated), for which, in assay [1], the max response is 12.1% (inactive) and 4.11% (inactive). Also, the compound was classed as inactive in assay [2], in assay [3] and in assay [5]. For the same compound, the Potency entry in assay [4] was “inactive”.

With `CC(=O)O[C@@]12CO[C@@H]1C[C@H](O)[C@@]1(C)C(=O)[C@H](O)C3=C(C)[C@@H](OC(=O)[C@H](O)[C@@H](NC(=O)OC(C)(C)C)c4ccccc4)C[C@@](O)([C@@H](OC(=O)c4ccccc4)[C@H]21)C3(C)C`, the Potency in assay [1] is 18.7 µM (active). For the same compound, in [1], the max response was -16.9% (inactive). For the same compound, in assay [6], the remaining parasite growth % (stronger effect = lower value) is 7.64% and -0.123%. Further, in assay [7], the activity, percent of control is 14.2% and 11.9%. In assay [8], the remaining proliferation (% of control), lower = more inhibition was 0.549% and 1.1%. Moreover, the compound was called inactive in assay [2], in assay [3], in [5], in assay [9], in assay [10] and in assay [11]. Also, in assay [4], the Potency result was “inactive”. For the same compound, the IC50 (viability decrease) result in assay [12] is “inactive”.

As for `O=c1cc(CO)occ1O`, the max response in assay [1] was 1.55% (inactive) and -0.506% (inactive). In addition, the call in assay [2], in assay [3] and in assay [5] was inactive. Moreover, the Potency entry in assay [4] was “inactive”.

On to `COc1cc(C)c(Cc2cnc(N)nc2N)cc1OC`, for which the max response in assay [1] was -2.96% (inactive). Further, the compound was classed as inactive in assay [2], in [3] and in [5]. In addition, the Potency result in [4] was “inactive”.

As for `O=C(O)c1ccccn1`, the max response in assay [1] was -0.573% (inactive). Also, the call in assay [2], in [3] and in [5] was inactive. Besides, the Potency entry in assay [4] was “inactive”.

As for `NC(CSCC(=O)O)C(=O)O` (configuration not stated), the max response in [1] is -8.42% (inactive). For the same compound, the result in [2], in assay [3] and in assay [5] was inactive. Also, the Potency entry in [4] was “inactive”.

With `OCC(O)CN1CCN(c2ccccc2)CC1` (configuration not stated), the max response in [1] was -0.192% (inactive). The outcome in [2], in [3] and in assay [5] was inactive. Besides, in assay [4], the Potency entry was “inactive”.

As to `CC1=C(CC(=O)O)c2cc(F)ccc2/C1=C\c1ccc(S(C)(=O)=O)cc1`, the outcome in [2] was inactive.

As to `CCN(CC)CCNC(C(=O)OCCC(C)C)c1ccccc1` (configuration not stated), the compound was classed as inactive in [2], in assay [3] and in [5]. In assay [4], the Potency result is “inactive”.

With `CN1CCN(C2Cc3ccccc3Sc3ccc(Cl)cc32)CC1` (configuration not stated), the compound was called inactive in [2], in assay [3] and in assay [5]. The Potency result in assay [4] is “inactive”.

For the origin of these results see PubChem BioAssay (NCATS).
